eLon inh = inhibitors of E. coli Lon protease, primary screen, biochemical, fluorescence polarization. purified E. coli Lon protease. inhibition, % at 7.94 µM. actives 0.42% (n = 360,000); in the data active means inhibition above about 13%, passing the limit was not always enough
MEX-5 binding = MEX-5 zinc finger RNA-binding disruptors – biochemical, C. elegans, fluorescence polarization, MLPCN library, primary screen. Zinc finger protein mex-5 (Caenorhabditis elegans), Q9XUB2. MEX-5/FITC-TCR2 RNA binding; hits give low values. activity score (negative = inhibition of binding), % at 10 µM. actives 0.38% (n = 300,000);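 active means inhibition past about -25% in most replicates, and total fluorescence under double the plate's negative control median, limit read from the data; inconclusive means replicates evenly split on the limit, or fluorescence at least double controls; inactive means too little inhibition in most replicates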
Target sequence (Q9XUB2 whole entry, looked up): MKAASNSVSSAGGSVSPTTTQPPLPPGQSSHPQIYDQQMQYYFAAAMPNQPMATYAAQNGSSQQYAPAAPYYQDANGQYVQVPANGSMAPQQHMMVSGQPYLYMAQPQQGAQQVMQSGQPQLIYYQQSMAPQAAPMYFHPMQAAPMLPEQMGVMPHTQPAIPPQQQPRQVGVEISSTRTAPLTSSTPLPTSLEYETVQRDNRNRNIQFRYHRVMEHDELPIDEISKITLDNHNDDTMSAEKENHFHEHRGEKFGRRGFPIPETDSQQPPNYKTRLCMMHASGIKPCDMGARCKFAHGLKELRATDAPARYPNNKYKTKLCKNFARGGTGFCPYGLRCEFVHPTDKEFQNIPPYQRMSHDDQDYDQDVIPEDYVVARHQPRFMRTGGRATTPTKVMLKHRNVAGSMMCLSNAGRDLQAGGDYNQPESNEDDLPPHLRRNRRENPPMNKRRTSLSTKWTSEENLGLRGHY
Bcl-xL primary = inhibitors of human Bcl-xL, primary screen, biochemical, fluorescence polarization, HTS. GST-Bcl-xL / FITC-Bim BH3 peptide fluorescence polarization. inhibition, % at 10.9 µM. actives 0.7% (n = 320,000). AID 2129, 2009;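 active means inhibition above the mean of all tested compounds plus 3 SD, cutoff set per campaign, cut at about 30% in these data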;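 further: inhibitors lower millipolarization by displacing the labeled peptide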
Target sequence (Q07817 whole entry, looked up): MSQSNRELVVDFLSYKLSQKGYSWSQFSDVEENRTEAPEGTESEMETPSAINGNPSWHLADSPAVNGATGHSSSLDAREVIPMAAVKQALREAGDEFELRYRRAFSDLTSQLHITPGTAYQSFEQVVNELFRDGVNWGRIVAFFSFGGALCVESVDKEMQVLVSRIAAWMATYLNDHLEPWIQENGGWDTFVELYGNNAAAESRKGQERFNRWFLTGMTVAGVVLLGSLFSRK
GLD-1 TGE inh = GLD-1/TGE RNA complex disruptors, primary screen, biochemical, fluorescence polarization. inhibition, % at 5.96 µM. actives 0.44% (n = 320,000). purified GLD-1 + fluorescein TGE RNA;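 active means percent inhibition above a per-plate cutoff, the plate mean of test compounds plus 3 SD, cut at about 30% in these data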
EBV gp42 inh = Epstein-Barr virus gp42 inhibitors, primary screen, biochemical, uHTS, fluorescence polarization. Fluorescence polarization binding assay, mP read-out. Glycoprotein 42 (Epstein-Barr virus (strain AG876)), Q1HVG2. AID 1085, 2008. inhibition, % (tested at 21.74 µM). actives 0.42% (n = 220,000); in the data active means inhibition above about 50%
E coli Lon conf = E. coli Lon protease inhibitor retest, confirmation, biochemical, fluorescence polarization; shares compounds with eLon inh; purified E. coli Lon; inhibition, % at 7.94 µM; actives 31% (n = 1,400); AID 602230, 2012; in the data active means inhibition above about 16%
Of the large screens only hits and unclear results are named; the others gave an inactive call (follow-up assays come after a bar, where shown). In the library only some 1.3% were active in any assay of this set; here they are far more common.

Cc1ccc2c(c1)c(C)c(C)n2CC(O)Cn1nc(C)c(Br)c1C (configuration not stated)	eLon inh 15 | E coli Lon conf 23
CCN1CC=C2C(C1)C(c1ccc(Cl)s1)C(C#N)=C(N)C2(C#N)C#N (configuration not stated)	eLon inh 81, MEX-5 binding inconclusive, Bcl-xL primary 102, GLD-1 TGE inh 76, EBV gp42 inh 88 | E coli Lon conf inactive
Cc1c(C(=O)NNC(=O)c2csc(N3CCOCC3)n2)cccc1[N+](=O)[O-]	none (no result: MEX-5 binding, EBV gp42 inh)
O=C1CC(C(=O)Nc2ccccc2C(=O)O)C(c2ccccc2)O1 (configuration not stated)	eLon inh 19 | E coli Lon conf inactive
O=C1Nc2ccccc2SC1=Cc1ccccc1	none (no result: MEX-5 binding, Bcl-xL primary, GLD-1 TGE inh, EBV gp42 inh)
CN1CCc2cc3c(c4c2[C@H]1[C@H](O)c1ccccc1-4)OCO3	eLon inh 59, MEX-5 binding -84, Bcl-xL primary 111, GLD-1 TGE inh 48, EBV gp42 inh 59 | E coli Lon conf 27
O=C(N/N=C/C1C(c2ccccc2)C1(Cl)Cl)c1cccc(Cl)c1 (configuration not stated)	eLon inh 22.3 | E coli Lon conf inactive
COc1cc(/C=N\NC(=O)c2ccc(-c3ccccc3)cc2)ccc1OCC(N)=O	none (no result: Bcl-xL primary, GLD-1 TGE inh, EBV gp42 inh)
O=C(O)Cc1cccc(=O)c(O)c1C(=O)O	none (no result: MEX-5 binding, Bcl-xL primary, GLD-1 TGE inh, EBV gp42 inh)
Nc1nc(C2C(=O)CCCC2=O)cs1	eLon inh 30.3 | E coli Lon conf inactive
CN1CCN(C(c2cccnc2)c2ccc3cccnc3c2O)CC1 (configuration not stated)	none
O=C(C1CCN(S(=O)(=O)c2c(Cl)cccc2Cl)CC1)N1CCCCCCC1	eLon inh 18.2 (no result: EBV gp42 inh) | E coli Lon conf inactive
O=C(c1ccco1)N1CCN(C(=O)c2ccc(Br)o2)CC1	none (no result: MEX-5 binding, Bcl-xL primary, GLD-1 TGE inh, EBV gp42 inh)
O=C1C(NS(=O)(=O)c2ccccc2)=C(N2CCN(c3ccc(F)cc3)CC2)C(=O)c2ccccc21	none
CCN(CC)c1ccc(C=Nc2cccnc2Cl)c(O)c1	eLon inh 16.2, Bcl-xL primary 43.6 (no result: EBV gp42 inh) | E coli Lon conf inactive
CC(C)C1NC2(C(=O)c3ccccc3C2=O)C2C(=O)N(c3ccc(F)cc3)C(=O)C12 (configuration not stated)	eLon inh 50, Bcl-xL primary 80, GLD-1 TGE inh 120 | E coli Lon conf inactive
COC(=O)C(C(=O)Nc1ccccc1C)C1CCCCCC1 (configuration not stated)	none
Cc1cccn2c(=O)c3cc(C#N)c(=NC(=O)c4ccco4)n(Cc4ccco4)c3nc12	none
Cc1c(N)cc(N)cc1C(=O)O	eLon inh 61, MEX-5 binding -49, Bcl-xL primary 145, GLD-1 TGE inh 128 | E coli Lon conf inactive
Cc1cccc(C)c1NC(=O)C1CCN(S(C)(=O)=O)CC1	eLon inh 40.5 (no result: EBV gp42 inh) | E coli Lon conf inactive
O=C(OCN1C(=O)c2ccccc2C1=O)C1CCCCC1	none
O=C(NC1CCCc2c1cnn2-c1ccccc1F)c1ccccn1 (configuration not stated)	none (no result: EBV gp42 inh)
CCOc1ccc(S(=O)(=O)N(C)CC(=O)NCc2ccccn2)cc1Cl	none (no result: EBV gp42 inh)
O=C(Cc1ccc([N+](=O)[O-])cc1)N/N=C/c1ccc([N+](=O)[O-])o1	none
Cc1ccc2c(CN3CCC(C(N)=O)CC3)cc(=O)oc2c1C	none (no result: EBV gp42 inh)
COc1ccccc1CCCNC(=O)C1CCC(=O)N(Cc2ccccc2F)C1 (configuration not stated)	none (no result: EBV gp42 inh)
CCOc1ccc(C2Nc3ccccc3NC3=C2C(=O)CC(C)(C)C3)cc1OC (configuration not stated)	eLon inh 29 (no result: EBV gp42 inh) | E coli Lon conf inactive
COc1ccc(C(=O)NC(=S)NNC(=O)c2cnccn2)cc1	none
COc1cc(NC(=O)Cc2nn(C)c(=O)c3ccccc23)cc(OC)c1OC	none
CCOC(=O)CSc1nc2cc(C)ccc2cc1C#N	eLon inh 26.9 | E coli Lon conf inactive
COc1cccc(C2=CC(c3cccs3)n3nnnc3N2)c1 (configuration not stated)	eLon inh 35.2 (no result: MEX-5 binding) | E coli Lon conf inactive
Cc1ccc2[nH]c(=O)c(C(c3nnnn3Cc3ccccc3)N3CCc4ccccc43)cc2c1 (configuration not stated)	none
C=CCOc1cccc(C2C(C(=O)c3ccc(C)o3)=C(O)C(=O)N2c2nccs2)c1 (configuration not stated)	eLon inh 55, MEX-5 binding -49, Bcl-xL primary 144, GLD-1 TGE inh 130, EBV gp42 inh 179 | E coli Lon conf 126
CN1CCN(C(c2ccc(F)cc2)c2ccc3cccnc3c2O)CC1 (configuration not stated)	eLon inh 25.5 (no result: MEX-5 binding, Bcl-xL primary, GLD-1 TGE inh, EBV gp42 inh) | E coli Lon conf inactive
CCOC(=O)C1=C[C@@H](C(C)C)N(S(=O)(=O)c2ccc(C)cc2)[C@H]1c1ccc(C(F)(F)F)cc1	none (no result: MEX-5 binding, Bcl-xL primary, GLD-1 TGE inh, EBV gp42 inh)
CCC(CC)c1nc(C(N)=O)c2[nH]c(=O)n(-c3ccc(OC)c(OC)c3)c2n1	none (no result: EBV gp42 inh)
C[C@H](CO)N1C[C@H](C)[C@@H](CN(C)S(=O)(=O)c2ccccc2F)Oc2ncc(Br)cc2C1=O	none (no result: MEX-5 binding, Bcl-xL primary, GLD-1 TGE inh, EBV gp42 inh)
CCCNC(=O)c1ccc2c(=O)c(O)c(-c3ccc(OC)cc3)[nH]c2c1	eLon inh 172 | E coli Lon conf 112
O=C(c1ccnc(Cl)c1)N1CCCC(N2CCN(c3ccccc3F)CC2)C1 (configuration not stated)	none (no result: EBV gp42 inh)
COC(=O)Cn1c(O)c(N=NC(=O)CNC(=O)c2ccc3c(c2)OCCO3)c2ccccc21	eLon inh 20.8 (no result: EBV gp42 inh) | E coli Lon conf inactive
CCN1CC=C2C(C#N)=C(N)C(C#N)(C#N)[C@H](c3cccc(OC)c3OC)[C@H]2C1	eLon inh 36, Bcl-xL primary 136, GLD-1 TGE inh 114 (no result: MEX-5 binding, EBV gp42 inh) | E coli Lon conf inactive
COC(=O)C1=COC(OC2OC(CO)C(O)C(O)C2O)C2C(C)CC(=O)C12 (configuration not stated)	none (no result: MEX-5 binding, Bcl-xL primary, GLD-1 TGE inh, EBV gp42 inh)
CCOc1ccccc1N(CC)C(=O)c1ccc2c(=O)n3c(nc2c1)CCCCC3	eLon inh 20.9 (no result: EBV gp42 inh) | E coli Lon conf inactive
CCOc1ccc(-c2c[n+](=O)c3c(n2[O-])CCCC3)c(OCC)c1	eLon inh 68 | E coli Lon conf inactive
O=C(C1CCC(=O)N(C2CC2)C1)N(CCO)Cc1ccccc1 (configuration not stated)	eLon inh 47 (no result: EBV gp42 inh) | E coli Lon conf inactive
CCC1(CCC(C)C)SC(N)=NC1=O (configuration not stated)	none (no result: MEX-5 binding, Bcl-xL primary, GLD-1 TGE inh, EBV gp42 inh)
Oc1cc(CNCc2ccccc2)c(O)cc1CNCc1ccccc1	eLon inh 52 (no result: MEX-5 binding, Bcl-xL primary, GLD-1 TGE inh, EBV gp42 inh) | E coli Lon conf inactive
COc1cccc(CN2CC(C(=O)NCCCn3cccn3)CCC2=O)c1 (configuration not stated)	none (no result: EBV gp42 inh)
COc1ccc(OC)c(C(=O)COC(=O)c2cc(C)oc2C)c1	eLon inh 27 | E coli Lon conf inactive
O=C(NCCc1ccccc1)c1cccc(NC(=O)C2CCCC2)c1	eLon inh 16 (no result: MEX-5 binding, Bcl-xL primary, GLD-1 TGE inh, EBV gp42 inh) | E coli Lon conf inactive
COc1ccc(N2C(=O)[C@@H]3[C@H](C2=O)[C@H](C(=O)c2ccc(OC(C)=O)cc2)N2N=CC=C[C@@H]32)cc1	none (no result: eLon inh)
Cc1cc2nc3c(=O)[nH]c(=O)[nH]c3nc2c([N+](=O)[O-])c1N	eLon inh 95, EBV gp42 inh 150 (no result: MEX-5 binding, Bcl-xL primary, GLD-1 TGE inh) | E coli Lon conf 182
